Records with an inconclusive call do not appear. Calls of active or inactive are those of the source. Calls follow the shape of the dose curve; as a rule, active = well fitted curve in the direction sought with a large enough effect in the repeat runs; inconclusive = weak or mixed curves; inactive = no such curve, though single readings can be large; an effect the other way counts as inactive or inconclusive.
Experiments:
[1] = A CellTox Green Cytotoxicity Assay to monitor cytotoxicity in HEK293 cells - 40 hour (AID 1224871); also: nearly all actives have a fitted effect of over 45% in size
Outline: (§1)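 HEK293 cells, 600/well, were preincubated 5 hours and then exposed to compounds at 37 C for up to 40 hours. A cell-impermeant cyanine dye staining dead-cell DNA was read by fluorescence at 0, 8, 16, 24, 32 and 40 h time points.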

[2] = qHTS RealTime-Glo MT Cell Viability Assay in HEK293 cells - 16 hour (AID 1224872); also: nearly all actives have a fitted effect of over 50% in size
Outline: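 Quantitative high-throughput screen of the Tox21 10K library in HEK293: cells and RealTime-Glo reagents plated together, compound added at 5 h, luminescence monitored through 40 h at 37 C.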

[3] = qHTS RealTime-Glo MT Cell Viability Assay in HepG2 cells - 8 hour (AID 1224873); also: nearly all actives have a fitted effect of over 55% in size
Outline: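 HepG2 cells mixed with RealTime-Glo MT reagents (NanoLuc plus cell-permeant prosubstrate) were seeded at 600 cells/well, incubated 5 h at 37 C/5% CO2, then pinned with compounds in DMSO; nonlytic luminescence tracked viability during 40 h treatment.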

[4] = qHTS RealTime-Glo MT Cell Viability Assay in HEK293 cells - 40 hour (AID 1224874); conditions: RealTime-Glo luminescence; max response: stronger effect = lower value; also: nearly all actives have a fitted effect of over 50% in size
Outline: (§2)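 600 cells/well were plated with the nonlytic NanoLuc/prosubstrate reagent, pre-incubated 5 h, then given 23 nL of compound in DMSO. Incubation at 37 C for 40 h, with luminescence from viable-cell-reduced substrate read repeatedly from 0 h.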

[5] = A CellTox Green Cytotoxicity Assay to monitor cytotoxicity in HEK293 cells - 24 hour (AID 1224875); also: nearly all actives have a fitted effect of over 45% in size
Outline: as §1

[6] = A CellTox Green Cytotoxicity Assay to monitor cytotoxicity in HepG2 cells - 16 hour (AID 1224876); also: nearly all actives have a fitted effect of over 45% in size
Outline: (§3)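 HepG2 cells, 600/well, preincubated 5 h with CellTox Green dye, then exposed to Tox21 compounds in DMSO at 37 C for up to 40 h. Dead-cell DNA fluorescence read at the indicated time point.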

[7] = A CellTox Green Cytotoxicity Assay to monitor cytotoxicity in HepG2 cells - 24 hour (AID 1224878); also: nearly all actives have a fitted effect of over 45% in size
Outline: as §3

[8] = A CellTox Green Cytotoxicity Assay to monitor cytotoxicity in HepG2 cells - 40 hour (AID 1224879); also: nearly all actives have a fitted effect of over 40% in size
Outline: as §3

[9] = qHTS RealTime-Glo MT Cell Viability Assay in HEK293 cells - 0 hour (AID 1224880); also: nearly all actives have a fitted effect of over 45% in size
Outline: as §2

[10] = qHTS RealTime-Glo MT Cell Viability Assay in HepG2 cells - 32 hour (AID 1224877); also: nearly all actives have a fitted effect of over 55% in size
Outline: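 Compound treatment began 5 h after plating HepG2 cells (600/well) with NanoLuc luciferase and prosubstrate. Plates stayed at 37 C for 40 h; luminescence was captured at six time points, 0 h through 40 h.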
% is scaled to controls: 0 for no effect and ±100 for the full control effect; potency is read from the fitted curve at half-maximal effect.

CS(=O)(=O)c1ccc([C@@H](C[C@H]2CCC(=O)C2)C(=O)Nc2cnccn2)cc1Cl
inactive: Potency [1] | Potency [2] | Potency [3] | max response [4] 0.0186% | Potency [5] | Potency [6] | Potency [7] | Potency [8] | Potency [9]

Cc1ccc(S(=O)(=O)NC(=O)NC2CCCCC2)cc1
inactive: Potency [1] | Potency [2] | Potency [3] | max response [4] 4.44% | Potency [5] | Potency [6] | Potency [7] | Potency [8] | Potency [9]

BrC(Br)C(Br)Br
inactive: Potency [1] | Potency [2] | Potency [3] | max response [4] -12.1% | Potency [5] | Potency [6] | Potency [7] | Potency [8] | Potency [9]

O=[N+]([O-])C1(Br)COCOC1
inactive: Potency [9]
active: Potency [1] 49 µM | Potency [2] 38.9 µM | Potency [3] 54.9 µM | Potency [4] 34.7 µM | Potency [5] 54.9 µM | Potency [10] 49 µM | Potency [7] 54.9 µM | Potency [8] 43.6 µM

[Cl][Nd]([Cl])[Cl]
inactive: Potency [1] | Potency [2] | Potency [3] | max response [4] 2.18% | Potency [5] | Potency [6] | Potency [7] | Potency [8] | Potency [9]

CCC(CO)(CO)[N+](=O)[O-]
inactive: Potency [1] | Potency [2] | Potency [3] | max response [4] 1.66% | Potency [5] | Potency [10] | Potency [9]

CCc1ccc(C)cc1
inactive: Potency [1] | Potency [2] | Potency [3] | max response [4] 11.4% | Potency [5] | Potency [6] | Potency [7] | Potency [8] | Potency [9]

CC[C@H]1OC(=O)[C@H](C)[C@@H](O[C@H]2C[C@@](C)(OC)[C@@H](O)[C@H](C)O2)[C@H](C)[C@@H](O[C@@H]2O[C@H](C)C[C@H](N(C)C)[C@H]2O)[C@](C)(O)C[C@@H](C)C(=O)[C@H](C)[C@@H](O)[C@]1(C)O
inactive: Potency [1] | Potency [2] | Potency [3] | max response [4] -19.4% | Potency [5] | Potency [6] | Potency [7] | Potency [8] | Potency [9]

C[C@H](CS)C(=O)N1CCC[C@H]1C(=O)O
inactive: Potency [1] | Potency [2] | Potency [3] | max response [4] 9.42% | Potency [5] | Potency [6] | Potency [7] | Potency [8] | Potency [9]

O=CNNC=O
inactive: Potency [1] | Potency [2] | Potency [3] | max response [4] 10.2% | Potency [5] | Potency [6] | Potency [7] | Potency [8] | Potency [9]

COC(=O)CC(C(C)=O)C(=O)OC (configuration not stated)
inactive: Potency [1] | Potency [2] | Potency [3] | Potency [5] | Potency [6] | Potency [7] | Potency [8] | Potency [9]

CN1CCCN(C(c2ccccc2)c2ccc(Cl)cc2)CC1 (configuration not stated)
active: Potency [1] 26.8 µM | Potency [5] 23.9 µM | Potency [6] 23.9 µM | Potency [7] 23.9 µM | Potency [8] 21.3 µM
inactive: Potency [2] | Potency [3]

CC[C@@H](CO)NCCN[C@@H](CC)CO
inactive: Potency [1] | Potency [2] | Potency [3] | Potency [5] | Potency [6] | Potency [10] | Potency [7] | Potency [8] | Potency [9]

CCCCCCOC(=O)CCCCC
inactive: Potency [1] | Potency [2] | Potency [3] | Potency [5] | Potency [6] | Potency [10] | Potency [7] | Potency [8] | Potency [9]

CC(C)C(O)C(C)(C)CO (configuration not stated)
inactive: Potency [1] | Potency [3] | Potency [5] | Potency [6] | Potency [10] | Potency [7] | Potency [8] | Potency [9]
active: Potency [2] 0.899 µM

COc1ccc(-c2cc(=S)ss2)cc1
inactive: Potency [1] | Potency [2] | Potency [3] | Potency [5] | Potency [6] | Potency [10] | Potency [7] | Potency [8] | Potency [9]

O=C(NS(=O)(=O)/C=C/c1ccccc1)c1ccc(F)cc1Cl
active: Potency [7] 54.9 µM | Potency [8] 54.9 µM | Potency [9] 12.3 µM
inactive: Potency [1] | Potency [2] | Potency [3] | Potency [5] | Potency [10]

O=C(O)c1cc(Cl)cc(Cl)c1O
inactive: Potency [1] | Potency [2] | Potency [3] | Potency [5] | Potency [6] | Potency [10] | Potency [7] | Potency [8] | Potency [9]

O=C1CC[C@@H](C(=O)O)N1
inactive: Potency [1] | Potency [2] | Potency [3] | Potency [5] | Potency [6] | Potency [10] | Potency [7] | Potency [8] | Potency [9]

O=C1OC(=O)c2c(Br)c(Br)c(Br)c(Br)c21
inactive: Potency [1] | Potency [2] | Potency [3] | Potency [5] | Potency [6] | Potency [10] | Potency [7] | Potency [8] | Potency [9]

COC(CC(C)CCCC(C)(C)O)OC (configuration not stated)
inactive: Potency [1] | Potency [2] | Potency [3] | Potency [5] | Potency [6] | Potency [10] | Potency [7] | Potency [8] | Potency [9]

CCN(CC)CCOC(=O)C(c1ccccc1)c1ccccc1
inactive: Potency [1] | Potency [2] | Potency [3] | Potency [5] | Potency [6] | Potency [10] | Potency [7] | Potency [8] | Potency [9]
